# Source: PubChem BioAssay (NCATS)
# Inconclusive results are not listed. Calls of active or inactive are those of the source. Calls follow the shape of the dose curve; as a rule, active = well fitted cell-killing curve with a large enough effect; inconclusive = small, poorly fitted or top-dose-only effect, or effect the other way; inactive = no such curve, though single readings can be large or run the other way.
# Assay: Quantitative High-Throughput drug screen in 47 multiple myeloma cell lines against the NCATS MIPE library collection: PE2_PLB cell viability assay (AID 1919869); also: nearly all actives have a fitted effect of over 35% in size
# Conditions: PE2_PLB myeloma cells viability, ATP luminescence, 48 h; series mostly up to 45.8 µM
# From the text: PI: Beverly A. Mock Ph.D.
# Laboratory of Cancer Biology and Genetics,
# Center for Cancer Research, National Cancer Institute,
# National Institute of Health, Bethesda, Maryland
# Drug resistance and disease progression are common in multiple myeloma (MM) patients, underscoring the need for new therapeutic combinations. […] We hypothesized that effective combinations would reduce MYC expression and enhance p16 activity. […] These preclinical data identify potentially useful drug combinations for evaluation in drug-resistant MM and reveal potential mechanisms of combined drug sensitivity.
# Described herein is the primary MIPE qHTS used to cherrypick compounds. Validated compounds were then further tested for potential synergistic activiy.
# [1] Peat TJ, Gaikwad SM, Dubois W, Gyabaah-Kessie N, Zhang S, Gorjifard S, Phyo Z, Andres M, Hughitt VK, Simpson RM, Miller MA, Girvin AT, Taylor A, Williams D, D'Antonio N, Zhang Y, Rajagopalan A, Flietner E, Wilson K, Zhang X, Shinn P, Klumpp-Thomas C, McKnight C, Itkin Z, Chen L, Kazandijian D, Zhang J, Michalowski AM, Simmons JK, Keats J, Thomas CJ, Mock BA. Drug combinations identified by high-throughput screening promote cell cycle transition and upregulate Smad pathways in myeloma. Cancer Lett. 2023 Aug 1;568:216284. doi: 10.1016/j.canlet.2023.216284. Epub 2023 Jun 24. PMID: 37356470; PMCID: PMC10408729.
# SEQUENCE No. (e.g., 1, 2, 3, etc.); […] (e.g., Cells, Incubation, Reagent, etc.); VALUE and DESCRIPTION.
# 1; Cells; 5 uL; white, solid bottom 1536-well Greiner assay plate.
# 2; Compounds; 23 nL; Kalypsis pin tool (Wako USA) equipped with a 1536-well pin head to transfer to the assay plates.
# 3; Incubation; 48 hours; 37C incubation.
# 4; Reagent;5uL; CellTiter Glo (Promega).
# 5; Detector; 425V; Luminescence; Viewlux PerkinElmer.
# NOTES (numbers refer to Sequence numbers above)
# 1. The cell-based screening methods employed in this study were like those previously published. Briefly, the corresponding myeloma cell lines were screened in 1,536-well plates with 500 cells, 5-uL per well for inhibition of cell viability (assessed by measuring ATP levels with CellTiterGlo).
# 2. NCATS MIPE 4.0 library of approved and investigational drugs were added using the Kalypsis pin tool. Wells treated with DMSO only for 100% viability and media only for 0% viability were used as controls.
# 3. The assay plates were covered and incubated for 48 hours in a 37C, 5% CO2 incubator with controlled humidity.
# 4. After 48 hours, CellTilter-GloTM luminescent substrate mix (Promega) reagent was added to the assay plate and plates we incubated for 5 min at room temperature.
# 5. Signal was measured as median relative luminescence units on a ViewLux (PerkinElmer) multiplate reader.
# [1] Heske CM, Davis MI, Baumgart JT, Wilson K, Gormally MV, Chen L, Zhang X, Ceribelli M, Duveau DY, Guha R, Ferrer M, Arnaldez FI, Ji J, Tran HL, Zhang Y, Mendoza A, Helman LJ, Thomas CJ. Matrix Screen Identifies Synergistic Combination of PARP Inhibitors and Nicotinamide Phosphoribosyltransferase (NAMPT) Inhibitors in Ewing Sarcoma. Clin Cancer Res. 2017 Dec 1;23(23):7301-7311. doi: 10.1158/1078-0432.CCR-17-1121. Epub 2017 Sep 12. PMID: 28899971; PMCID: PMC6636827.
# Potency is read from the fitted curve at half-maximal effect.
row,Structure (SMILES),Potency
1,Cc1cc(Nc2cc(N3CCN(C)CC3)nc(Sc3ccc(NC(=O)C4CC4)cc3)n2)n[nH]1,14800 nM (active)
2,CCc1c2c(nc3ccc(O)cc13)-c1cc3c(c(=O)n1C2)COC(=O)[C@]3(O)CC,148 nM (active)
3,COc1ccc2c(OCc3nnc4ccc(-c5ccccc5)nn34)ccnc2c1,1870 nM (active)
4,CCS(=O)(=O)c1cccc(-c2cc(C(=O)NC3CCN(C)CC3)c(C)c3[nH]c4ncc(C)cc4c23)c1,935 nM (active)
5,Cc1c(CN2CCN(S(C)(=O)=O)CC2)sc2c(N3CCOCC3)nc(-c3cnc(N)nc3)nc12,37.2 nM (active)
6,CNC(=O)c1nn(C)c2c1C(C)(C)Cc1cnc(Nc3ccc(N4CCN(C)CC4)cc3)nc1-2,2640 nM (active)
7,Cc1[nH]c2ccccc2c1CCNCc1ccc(C=CC(=O)NO)cc1,93.5 nM (active)
8,O=C1CCC[C@@H]2[C@H]3CCC[N+]4([O-])CCC[C@@H](CN12)[C@@H]34 (stereo not given in full),inactive
9,CC(=O)OCC(=O)[C@@]1(O)[C@H](C)C[C@H]2[C@@H]3C=C(C)C4=Cc5c(cnn5-c5ccccc5)C[C@]4(C)[C@@H]3[C@@H](O)C[C@@]21C,8330 nM (active)
10,C1=CCOCc2cc(ccc2OCCN2CCCC2)Nc2nccc(n2)-c2cccc(c2)OCC1,1660 nM (active)
11,COc1cc2ncn(-c3cc(OCc4ccccc4C(F)(F)F)c(C(N)=O)s3)c2cc1OC,18700 nM (active)
12,Cc1cn2cc(C(=O)N(C)CCO)cc(N[C@@H]3CCOc4cccc(C)c43)c2n1,inactive
13,COc1ccc(OC)c(-c2nnc3ccc(-c4ccc(OC)c(O[C@@H]5CCOC5)c4)nn23)c1,8330 nM (active)
14,CC(C)(C)c1cc(C(C)(C)C)c(NC(=O)c2c[nH]c3ccccc3c2=O)cc1O,inactive
15,CC(C)(C)OC(=O)Nc1ccc(-c2cc(C(=O)NCCCCCCC(=O)NO)no2)cc1,2640 nM (active)
16,CC=CC1=C(C(=O)O)N2C(=O)[C@H](NC(=O)[C@H](N)c3ccc(O)cc3)[C@@H]2SC1,inactive
17,CC(=O)OCCN1C(=O)c2c(C)nc3ccc(S(=O)(=O)N4CCOCC4)cc3c2C1=O,inactive
18,Cc1cn2c(-c3cn[nH]c3)cnc2c(Nc2ccc(C(=O)N3CCNCC3)cc2F)n1,20900 nM (active)
19,CCN(CC)CCNC(=O)c1ccc2nc(-c3ccccc3)c(-c3ccc(CN4CCC(n5c(=O)[nH]c6ccccc65)CC4)cc3)nc2c1,1050 nM (active)
20,CCCCOc1c(C(=O)c2c(F)cc(C)cc2F)cnc2n[nH]cc12,3720 nM (active)

row,Structure (SMILES),Potency
1,CC(C)Nc1cc(C(F)(F)F)cc2nc(NC(=O)c3cccnc3)nn12,inactive
2,O=c1[nH]nc(Sc2ncc([N+](=O)[O-])s2)n1-c1ccc2c(c1)OCCO2,743 nM (active)
3,Cn1cc(-c2ccncc2)c(-c2ccc(OCc3ccc4ccccc4n3)cc2)n1,5900 nM (active)
4,CNC(=O)c1ccc(N2C(=S)N(c3cnc(C#N)c(C(F)(F)F)c3)C(=O)C23CCC3)cc1F,1050 nM (active)
5,COC(=O)Nc1ccc(-c2nc(N3CCOCC3)c3cnn(C4CCN(Cc5cccnc5)CC4)c3n2)cc1,46.9 nM (active)
6,CCC1=C[C@@H]2CN(C1)Cc1c([nH]c3ccccc13)[C@@](C(=O)OC)(c1cc3c(cc1OC)N(C)[C@@H]1[C@@](O)(C(=O)OC)[C@H](OC(C)=O)[C@]4(CC)C=CCN5CC[C@]31[C@@H]54)C2,26.4 nM (active)
7,CCCn1c(=O)c2[nH]c(-c3cnn(Cc4cccc(C(F)(F)F)c4)c3)nc2n(CC)c1=O,inactive
8,CCCCN1CCC(CNC(=O)c2c3n(c4ccccc24)CCCO3)CC1,11800 nM (active)
9,O=C(CCCCCCC(=O)Nc1ccc([C@H]2O[C@@H](CSc3nc(-c4ccccc4)c(-c4ccccc4)o3)C[C@@H](c3ccc(CO)cc3)O2)cc1)NO,14800 nM (active)
10,C=C1C(=CC=C2CCCC3(C)[C@@H]([C@H](C)C=CC=CC(O)(CC)CC)CC[C@@H]23)C[C@@H](O)C[C@@H]1O (stereo not given in full),23500 nM (active)
11,C=CC(=O)Nc1cc2c(Nc3ccc(F)c(Cl)c3)ncnc2cc1C#CC(C)(C)N1CCN(C)CC1,1050 nM (active)
12,CC1=C(CO)C(=O)O[C@@H]([C@@H](C)[C@H]2CC[C@H]3[C@@H]4C[C@H]5O[C@]56[C@@H](O)C=CC(=O)[C@]6(C)[C@@H]4CC[C@]23C)C1,166 nM (active)
13,Cc1c(C)n(Cc2ccc(-c3ccccc3C(=O)O)cc2)c2ccc(C(=O)N[C@@H](C)c3ccc([N+](=O)[O-])cc3)cc12,11800 nM (active)
14,Cc1cc(Nc2nc(N[C@@H](C)c3ccc(F)cc3)c(C#N)cc2F)n[nH]1,935 nM (active)
15,CC(C)=CCCC(C)=CCCC(C)=CCSc1ccccc1C(=O)O,2350 nM (active)
16,CN(C)CC=CC(=O)Nc1cc2c(Nc3ccc(F)c(Cl)c3)ncnc2cc1O[C@H]1CCOC1,2960 nM (active)
17,Cc1cc(Nc2cc(CN3CCOCC3)c3nc(C)c(Cc4ccc(Cl)cc4F)n3n2)n[nH]1,5260 nM (active)
18,CCn1cc(-c2ccnc3[nH]c(-c4cccc(CN(C)C)c4)cc23)c(-c2ccc(NC(=O)N(C)C)cc2)n1,11800 nM (active)
19,COc1ccc(-n2nc(C(N)=O)c3c2C(=O)N(c2ccc(N4CCCCC4=O)cc2)CC3)cc1,inactive
20,OCCCNc1cc(-c2ccnc(Nc3cccc(Cl)c3)n2)ccn1,37.2 nM (active)
